According to PubChem BioAssay (NCI):
About 83,000 compounds went through this panel and 20% of them were active in at least one assay; those are over-represented in the sample as a whole.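 Each cell line was grown in a 96-well plate and treated with one concentration of compound for 48 hours. Values below 10 were considered active.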 A number with no mark means an inactive call. Active and inactive are the calls of the source.

Legend:
Assay in all cases: NCI-60 one-dose screen, 48 h (100 = growth as untreated, 0 = no growth, -100 = all killed)
Details in all cases: 10 µM unless noted
HCT-15 colon = tested on: HCT-15 colon
HT29 colon = tested on: HT29 colon
SNB-75 CNS = tested on: SNB-75 CNS
SNB-19 CNS = tested on: SNB-19 CNS
U251 CNS = tested on: U251 CNS
PC-3 prostate = tested on: PC-3 prostate
SK-MEL-5 melanoma = tested on: SK-MEL-5 melanoma
UACC-62 melanoma = tested on: UACC-62 melanoma
LOX IMVI melanoma = tested on: LOX IMVI melanoma
SK-MEL-28 melanoma = tested on: SK-MEL-28 melanoma

SMILES | growth (HCT-15 colon) | growth (HT29 colon) | growth (SNB-75 CNS) | growth (SNB-19 CNS) | growth (U251 CNS) | growth (PC-3 prostate) | growth (SK-MEL-5 melanoma) | growth (UACC-62 melanoma) | growth (LOX IMVI melanoma) | growth (SK-MEL-28 melanoma)
CSc1nc2ncc([N+](=O)[O-])c(=O)n2[nH]1 | 105% | 107% | 93% | 103% | 102% | 98.1% | 103% | 101% | 101% | –
COc1ccc(C2=C(Nc3ccc(C(=O)Nc4ccccc4)cc3)C(=O)N(C)C2=O)cc1 | 89.1% | 84% | 88.9% | 95.3% | 95.4% | 80.7% | 96.2% | 92.3% | 84.6% | –
N=C(N)c1ccc(-c2ccc(-c3ccc(Cl)cc3Cl)s2)cc1 | -70.6% (active) | 3.85% (active) | 88.5% | 10.9% | -45.4% (active) | 0.127% (active) | 89.3% | 74.8% | -89.3% (active) | –
C#Cc1c2c(c(OC)c3c1OCO3)[C@H]([C@H]1OC(=O)c3c1ccc(OC)c3OC)N(C)CC2 | 60.7% | 60.7% | 85.8% | 92.7% | 87.9% | 76.5% | 93.4% | 75.6% | 79.7% | –
Cc1[nH]c(C(=O)Nc2ccc(C(=O)N3CCN(c4cc5c(cc4F)c(=O)c(C(=O)O)cn5C4CC4)CC3)cc2OC(C)C)c(Cl)c1Cl | 18.1% | 37.3% | 67.8% | 89.8% | 36.4% | 59.1% | 75.3% | 81.8% | 21.6% | –
Cc1c(-c2ccc(O)cc2)n(Cc2ccc(OCCN3CCCCCC3)cc2)c2ccc(O)cc12 | 20.5% | 59.4% | 43.4% | 88.1% | 56.4% | 76.8% | 57.2% | 98.3% | 39.4% | 92.6%
O=C(c1ccccc1)c1ccc(C2CCCCC2)cc1 | 91.5% | 91.5% | 97.5% | 86.7% | 88.9% | 103% | 96.6% | 86.8% | 94.6% | –
Cn1ccnc1C(=O)/C=C/c1ccc(C(=O)Nc2ccccc2O)cc1 | 7.09% (active) | 24.7% | 46.2% | 14.3% | 5.29% (active) | 23.5% | 89.3% | 50.6% | -18% (active) | –
O=S(=O)(Nc1cc(Cl)ccc1Cl)c1ccc(-c2cnc(C3CC3)o2)cc1 | 26.2% | 5.45% (active) | -8.98% (active) | 31.7% | 30.2% | 38.3% | 31.1% | 33.2% | 35.8% | –
CCc1ncnc2c1ccn2C(C)c1ccc(OC)c(F)c1 (stereo unspecified) | 39.2% | 14% | 35.8% | 53.2% | 35.3% | 53.8% | 33% | 39.8% | 45.3% | –
O=C(/C=C/c1ccccc1)Nc1ncc(Cc2ccccc2Cl)s1 | 16% | 6.09% (active) | 15.8% | 30.5% | 27.2% | 25.8% | 34.3% | 34.1% | 21.3% | 55.7%
COc1cc2nc3cc([N+](=O)[O-])ccc3c(NCCNCC(C)O)c2cc1OC (stereo unspecified) | 23.4% | 2.64% (active) | -59.9% (active) | -10.4% (active) | -25.3% (active) | -38.6% (active) | -82.4% (active) | -56.8% (active) | -35.7% (active) | -20% (active)
COc1cc2ncnc(Nc3ccc(S(=O)(=O)Nc4cc(C)on4)cc3)c2cc1OCCCN1CCN(c2ccc(F)cc2)CC1 | 110% | 112% | 85.4% | 97.3% | 93.6% | 101% | 103% | 91% | 89.8% | 107%
CNc1nnc2n(-c3ccccc3)c(=O)c3cnn(-c4ccccc4)c3n12 | 76.2% | 51.3% | 73.1% | 110% | 71.4% | 62.7% | 100% | 95.4% | 82.6% | 103%
c1cnc2c(-c3nc4ccc5[nH]ncc5c4c4c3CCCC4)c[nH]c2c1 | 43.9% | 14.9% | 57.8% | 29.8% | 29.8% | 27.5% | 56.4% | 45.8% | 19.6% | 88.8%
COc1ccc2c(c1OC)CO[C@@H]2[C@H]1c2c(cc3c(c2OC)OCO3)CCN1S(=O)(=O)c1cn(C)cn1 | 13.5% | 16.9% | 27.7% | 33.2% | 9.29% (active) | 24% | 23.4% | 27.6% | 38% | 55.3%
Cc1cc(=O)oc2cc(OCc3nn4c(Nc5nc6ccccc6s5)c(-c5ccccc5)nc4s3)ccc12 | 91.3% | 102% | 84.4% | 74.7% | 96.7% | 87% | 99.2% | 84.4% | 95.8% | 102%
O=C(N/N=C/c1c(Cl)cccc1Cl)c1cccnc1Nc1cccc(C(F)(F)F)c1 | 26% | 40.4% | 63.1% | 27.7% | 16.4% | 24.3% | 20.5% | 17.2% | 25.8% | 107%
COc1c(B(O)O)cccc1-c1nc2c(F)cc3[nH]ncc3c2c2c1CCCC2 | 0.465% (active) | 6.27% (active) | -87.8% (active) | 6.94% (active) | 13.6% | 13.8% | -26.3% (active) | 2.47% (active) | -35.2% (active) | 2.91% (active)
CCOC(=O)Cc1cnc(N/N=C(\C)c2cc3ccccc3o2)s1 | 105% | 85.5% | 105% | 95% | 91.3% | 78% | 99.3% | 86.3% | 86% | 110%
CC/C=C\C[C@H](O)C/C=C1/C(=O)C=C[C@@H]1C/C=C\CCCC(=O)N(C)C | -21.8% (active) | -71.5% (active) | 72.2% | 27.1% | -31% (active) | 2.37% (active) | -88.6% (active) | -31.6% (active) | -84.3% (active) | 21.5%
O=c1c2ccccc2n2cnc3ccc(Cl)c1c32 | 66.4% | 73.4% | 100% | 83.8% | 78.4% | 85.2% | 77% | 64.6% | 62.8% | 92.2%
CC/C(=C(/c1ccc(Cl)cc1)c1ccc(OCCN2CCCCC2)cc1)c1ccc(OC)cc1 | 18.5% | 11.9% | 103% | 72.4% | 40.6% | 30.9% | 36.6% | 78.8% | 53.4% | 82.7%
O=C(/C=C/c1cccc(Cl)c1)c1cccc(OCCCOc2cccc(C(=O)/C=C/c3cccc(Cl)c3)c2)c1 | 98.1% | 96.6% | 81.7% | 101% | 75.5% | 100% | 100% | 80.6% | 63.5% | 108%
C/C(=N\O)c1ccc(Cl)cc1 | 112% | 108% | 89.6% | 104% | 103% | 86.3% | 108% | 95% | 105% | 122%
O=S(=O)(Nc1cc(F)cc(Cl)c1)c1ccc(-c2cnc(C3CC3)o2)cc1 | 25.4% | 4.89% (active) | -22.1% (active) | 30.4% | 33.6% | 32% | 19.9% | 35.1% | 39.3% | 71.3%
COC(=O)[C@@H](CCCCNC(=O)[C@]12CCC(C)(C)C[C@@H]1C1=CC[C@@H]3[C@@]4(C)C/C(=C/c5ccco5)C(=O)C(C)(C)[C@@H]4CC[C@@]3(C)[C@]1(C)CC2)NC(=O)[C@]12CCC(C)(C)C[C@@H]1C1=CC[C@@H]3[C@@]4(C)C/C(=C/c5ccco5)C(=O)C(C)(C)[C@@H]4CC[C@@]3(C)[C@]1(C)CC2 | 103% | 112% | 106% | 95.3% | 106% | 90.3% | 97.5% | 97.8% | 107% | 107%
